± gives the standard deviation of the averaged measurements. Over roughly 33,000 sequences, “E-score (dimensionless, -0.5 to 0.5)” has its median near -0.046; the highest 2% begin near 0.36. This excerpt belongs to a sample that is enriched for the highest values.
tested on: T1, SpTbr T-box DNA-binding domain (GST fusion); assay: PBM E-score of 8-mer (E-score (dimensionless, -0.5 to 0.5)); Tbr is Tbrain of the sea star Patiria miniata (Pm) or the sea urchin Strongylocentrotus purpuratus (Sp); higher = stronger binding preference; conditions: the construct has about 5 more residues each side
T1 sequence: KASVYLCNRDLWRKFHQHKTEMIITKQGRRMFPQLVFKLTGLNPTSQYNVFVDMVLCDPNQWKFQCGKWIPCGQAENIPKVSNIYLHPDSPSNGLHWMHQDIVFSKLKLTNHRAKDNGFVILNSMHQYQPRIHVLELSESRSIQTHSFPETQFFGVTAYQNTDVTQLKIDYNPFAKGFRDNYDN
In short: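 Primer extension turned Universal Agilent oligonucleotide arrays double-stranded. They were incubated with 200 nM protein in PBS (pH 7.5); the protein was a GST-fused Tbr T-box DNA-binding domain expressed in BL21 E. coli at 20 °C and purified on glutathione. Every ungapped 8-mer was scored from the scanned, quantified probe intensities, and the Universal PBM Analysis Suite gave each an enrichment E-score averaged over duplicate arrays.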

Sequence	PBM E-score of 8-mer
TAACACTA	0.373 ± 0.042
CTTGCGAA	0.343 ± 0.019
AAGGCGTA	0.153 ± 0.028
CAGCGCAG	-0.14 ± 0.069
AGTTAGCG	0.304 ± 0.0085
AGCGTGAA	0.413 ± 0.018
CAGATGAC	-0.0314 ± 0.026
CGTTCGTA	-0.134 ± 0.018
ACTTCGAG	0.0665 ± 0.024
CAGTGCGA	0.386 ± 0.0039
AGCTGTCC	0.00624 ± 0.016
CTCCCTTC	-0.214 ± 0.037
AGCAAAAG	-0.191 ± 0.046
AGTGAACA	0.175 ± 0.0043
CCTATGCG	0.00647 ± 0.019
GGTCTCGA	-0.115 ± 0.014
GATGACCC	0.12 ± 0.0038
TCCTCACA	0.3492 ± 0.0024
CGCACCCG	0.267 ± 0.054
ATCACCTC	0.387 ± 0.0097
AGTCTCTC	-0.105 ± 0.029
GACCTCCC	-0.159 ± 0.12
CTGAAGCA	-0.141 ± 0.0054
GGGGGCGA	-0.0505 ± 0.016
CGTGTGTA	0.096 ± 0.044
CGTGGTCC	-0.204 ± 0.045

Sequence	PBM E-score of 8-mer
AATGTGTA	0.207 ± 0.05
ACCGTGTG	0.203 ± 0.052
ATTATAGG	-0.255 ± 0.027
CACTGGCG	0.162 ± 0.084
AGGTGTAT	0.281 ± 0.011
AGGATGAT	-0.095 ± 0.066
ACAACACA	0.349 ± 0.0079
CCAAGAGG	0.12 ± 0.0026
ATGTCATA	-0.202 ± 0.0053
GCGAGAAC	0.393 ± 0.0087
AATCGCGC	0.332 ± 0.01
GAATAGCA	0.189 ± 0.0036
CGGTGTCC	-0.0339 ± 0.0071
AGTCGCAG	0.0537 ± 0.061
AGTGCTAA	0.412 ± 0.015
ACCACACC	0.369 ± 0.029
CCTCTGCA	-0.1407 ± 0.00062
CATAAAGA	-0.0483 ± 0.0071
CCAGGTGC	0.3516 ± 0.00069
CACGGTTA	-0.0116 ± 0.056
ACAAGTGA	0.243 ± 0.07
CCAGCACC	0.216 ± 0.04
ACGCCGGC	0.242 ± 0.0047
CACAGCGC	0.0949 ± 0.014
ACGAAAGT	0.00641 ± 0.0039
GACGGGCC	-0.12 ± 0.046

Sequence	PBM E-score of 8-mer
ACTGTTAC	0.168 ± 0.0045
AGACGTAC	-0.0414 ± 0.071
CGTTCACC	0.0843 ± 0.012
ACCACCAT	0.108 ± 0.082
GGTAACAC	0.435 ± 0.0032
CAAGGTGC	0.421 ± 0.0087
TACTTCGA	-0.0694 ± 0.013
AACACTCA	0.31 ± 0.0041
TACCGGAA	-0.116 ± 0.02
ATGTGAAA	0.263 ± 0.03
CTTACCTA	-0.163 ± 0.054
GCGTCAAC	0.3857 ± 0.0035
CTAGATAA	-0.00975 ± 0.025
ACGAAGCC	-0.00822 ± 0.065
CGCCACAC	0.3647 ± 0.0013
ACTCGTAC	-0.0977 ± 0.07
CAGTGTCA	0.3068 ± 0.002
CTGAGGAC	0.0509 ± 0.03
GCGCTGTA	0.206 ± 0.014
AAGCGTGA	0.415 ± 0.01
CTTTAAGC	-0.136 ± 0.004
CTTGTGAA	0.353 ± 0.034
CGGTGTTC	-0.0703 ± 0.07
CTAGGTGA	0.356 ± 0.026
CCTTCACC	0.14 ± 0.013
GGGGTGAC	0.293 ± 0.043

Sequence	PBM E-score of 8-mer
CCGCAAAG	-0.233 ± 0.015
CACTTGTC	0.375 ± 0.012
ATGTGCTG	0.161 ± 0.0054
ACGAGTAT	-0.0491 ± 0.014
AAAGGTGC	0.414 ± 0.01
AAACCTTA	-0.0223 ± 0.025
AGTTGTTC	0.00852 ± 0.024
ATCACACG	0.417 ± 0.027
AGTGACGA	0.329 ± 0.029
CGCTTCAC	0.235 ± 0.042
AAACTATG	-0.131 ± 0.049
ATTCGCAC	0.4705 ± 0.0024
CATCTCAC	0.308 ± 0.006
GCGTTCAC	0.239 ± 0.011
AACACAGC	0.115 ± 0.086
AAGTCCCA	-0.0384 ± 0.044
AATCTCTC	-0.1 ± 0.11
TTGCCAAA	0.0607 ± 0.12
ATTAGGAG	-0.247 ± 0.041
GCGTGAGA	0.361 ± 0.03
CACCTGGC	0.389 ± 0.021
AGGGTGTG	0.449 ± 0.011
CTTCGCGA	0.285 ± 0.032
GTCGACAA	0.275 ± 0.0098
CACAAACC	-0.19 ± 0.028
ACACCCCT	0.385 ± 0.013

Sequence	PBM E-score of 8-mer
AAGTGTGG	0.417 ± 0.013
GAAGTCGA	0.107 ± 0.051
CCACCTAC	0.248 ± 0.043
GATCGAGA	0.00394 ± 0.097
CACCTGCC	0.3954 ± 0.00044
CTTCTAAC	0.16 ± 0.038
GGATAGAC	-0.202 ± 0.041
GCGCGAAC	0.439 ± 0.018
AGGCCATA	-0.0266 ± 0.0079
GTCGCACA	0.3754 ± 0.0036
AGTGCCCC	-0.185 ± 0.025
ACATATCC	-0.0962 ± 0.058
GAATCGTA	-0.0254 ± 0.00061
GATGTCAA	0.197 ± 0.0064
GACACCGA	0.293 ± 0.0048
GTGATCAA	0.144 ± 0.022
AAGTGCCC	-0.146 ± 0.044
CACACTCA	0.407 ± 0.0072
CATCACAC	0.451 ± 0.0075
AGGTGAGG	0.4113 ± 0.0021
CGTTGTTA	0.142 ± 0.034
TCATCTCA	0.0482 ± 0.019
GCACGTGC	0.312 ± 0.081
AGGAGTAT	-0.223 ± 0.0026
AGGCGAGC	-0.233 ± 0.11
ACGCGAGT	0.107 ± 0.072

Sequence	PBM E-score of 8-mer
CACAGGTG	0.453 ± 0.005
TGACACCA	0.419 ± 0.0076
GTGGCCGA	0.0547 ± 0.071
ACGGGCGG	-0.083 ± 0.0064
AGCGTGTC	0.152 ± 0.072
AGCCACAA	0.0237 ± 0.048
AATGACAG	0.0199 ± 0.049
ATAACCGA	-0.206 ± 0.066
AAGGGTAT	-0.121 ± 0.02
AGGTCGAC	-0.00677 ± 0.036
CGCGTTTA	0.0979 ± 0.059
GTAGAGAC	-0.094 ± 0.029
GACCACTC	0.0231 ± 0.029
AGCACCGC	-0.0167 ± 0.064
AAAGAGGG	-0.0825 ± 0.036
ACCTAGAA	-0.0152 ± 0.079
GGCGACAC	0.381 ± 0.0043
CCTCGCAA	0.102 ± 0.077
ATTCACGA	0.288 ± 0.047
GCACACGA	-0.113 ± 0.11
CTTGACCC	-0.308 ± 0.038
AGTGCTCC	-0.0941 ± 0.03
ACCTGTCT	0.104 ± 0.0037
AAGAGGTG	0.407 ± 0.0088
GCGAACGC	0.3749 ± 0.0018
